# Assay results: PubChem BioAssay AID1159580 (chemical genetic matrix, 2015)
# Screen size: about 5,500 compounds; about 2,000 (36%) were called active. Not shown: some 18% with an inconclusive outcome. The list shows a part of the results. Unmarked numbers belong to inactive results. Cut-off read from the data, not from the text of the source: active = normalized growth mostly below about 0.91 (no sharp cut-off); inconclusive = no clear call, values can overlap the other calls; inactive = mostly above about 0.92.
# Experiment: chemical genetic growth profiling, strain panel (AID 1159580);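 note: tested at 20 µM; growth read once vehicle control cultures reached saturation at 30 °C; 1 = growth at the plate median or of vehicle wells; lower values mean less growth of the strain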
# Settings: S. cerevisiae deletion strains, growth OD
# [1] = locus YHR030C, strain SLT2, hits give low values
# [2] = locus YJL187C, strain SWE1, hits give low values
# [3] = locus YNL153C, strain GIM3, hits give low values
# [4] = locus YNL322C, strain KRE1, hits give low values
# [5] = locus YPL241C, strain CIN2, hits give low values
smiles,measurement,setting,value
Cc1ncc(CO)c(CO)c1O,normalized growth,"locus YAL021C, strain ccr4, hits give low values",1.02
same,normalized growth,"locus YAL026C, strain drs2, hits give low values",1.02
same,normalized growth,"locus YAL030W, strain snc1, hits give low values",1.03
same,normalized growth,"locus YBL061C, strain skt5, hits give low values",1.02
same,normalized growth,"locus YBR009C, strain hhf1, hits give low values",1.01
same,normalized growth,"locus YBR023C, strain chs3, hits give low values",1.03
same,normalized growth,"locus YBR171W, strain sec66, hits give low values",1.04
same,normalized growth,"locus YBR231C, strain swc5, hits give low values",1.02
same,normalized growth,"locus YBR279W, strain paf1, hits give low values",1.01
same,normalized growth,"locus YCL011C, strain gbp2, hits give low values",1.02
same,normalized growth,"locus YCL016C, strain dcc1, hits give low values",1.01
same,normalized growth,"locus YCL069W, strain vba3, hits give low values",1.04
same,normalized growth,"locus YCR088W, strain abp1, hits give low values",1.01
same,normalized growth,"locus YDL005C, strain med2, hits give low values",1.03
same,normalized growth,"locus YDL040C, strain nat1, hits give low values",1.02
same,normalized growth,"locus YDR001C, strain nth1, hits give low values",1.03
same,normalized growth,"locus YDR069C, strain doa4, hits give low values",1.03
same,normalized growth,"locus YDR137W, strain rgp1, hits give low values",1.03
same,normalized growth,"locus YDR159W, strain sac3, hits give low values",1
same,normalized growth,"locus YDR195W, strain ref2",1.03
same,normalized growth,"locus YDR297W, strain sur2, hits give low values",1.03
same,normalized growth,"locus YDR334W, strain swr1, hits give low values",1.03
same,normalized growth,"locus YDR335W, strain msn5, hits give low values",1.02
same,normalized growth,"locus YDR392W, strain spt3, hits give low values",1.01
same,normalized growth,"locus YEL003W, strain gim4, hits give low values",1.02
same,normalized growth,"locus YEL037C, strain rad23, hits give low values",1.02
same,normalized growth,"locus YEL061C, strain CIN8 (second series), hits give low values",1.02
same,normalized growth,"locus YER015W, strain faa2, hits give low values",1.03
same,normalized growth,"locus YER016W, strain bim1, hits give low values",1
same,normalized growth,"locus YER111C, strain swi4, hits give low values",1.02
same,normalized growth,"locus YER155C, strain BEM2 (second series), hits give low values",1.07
same,normalized growth,"locus YFR010W, strain ubp6, hits give low values",1.02
same,normalized growth,"locus YGL167C, strain pmr1, hits give low values",1.03
same,normalized growth,"locus YGL173C, strain kem1, hits give low values",1.04
same,normalized growth,"locus YGL227W, strain vid30, hits give low values",1.02
same,normalized growth,"locus YGL240W, strain doc1, hits give low values",1.01
same,normalized growth,"locus YGL253W, strain hxk2, hits give low values",1.03
same,normalized growth,"locus YHR013C, strain ard1, hits give low values",1.03
same,normalized growth,"locus YHR027C, strain rpn1, hits give low values",1.02
same,normalized growth,[1],0.956
same,normalized growth,"locus YHR079C, strain IRE1, hits give low values",0.98
same,normalized growth,"locus YHR142W, strain chs7, hits give low values",1.02
same,normalized growth,"locus YJL092W, strain hpr5, hits give low values",1.01
same,normalized growth,"locus YJL095W, strain BCK1 (second series), hits give low values",1.02
same,normalized growth,"locus YJL095W, strain BCK1, hits give low values",0.973
same,normalized growth,"locus YJL115W, strain asf1, hits give low values",1.03
same,normalized growth,"locus YJL129C, strain trk1, hits give low values",1.04
same,normalized growth,"locus YJL154C, strain vps35, hits give low values",1.03
same,normalized growth,"locus YJL164C, strain tpk1, hits give low values",1.01
same,normalized growth,"locus YJL166W, strain qcr8, hits give low values",1.02
same,normalized growth,[2],1.03
same,normalized growth,"locus YJR066W, strain TOR1, hits give low values",0.911
same,normalized growth,"locus YKL160W, strain elf1, hits give low values",1.01
same,normalized growth,"locus YKR026C, strain gcn3, hits give low values",1.02
same,normalized growth,"locus YKR091W, strain srl3, hits give low values",1.02
same,normalized growth,"locus YLL001W, strain dnm1, hits give low values",0.999
same,normalized growth,"locus YLL026W, hits give low values",1.02
same,normalized growth,"locus YLL041C, strain sdh2, hits give low values",1.02
same,normalized growth,"locus YLR027C, strain aat2, hits give low values",1.01
same,normalized growth,"locus YLR113W, strain HOG1, hits give low values",0.962
same,normalized growth,"locus YLR221C, strain rsa3, hits give low values",1
same,normalized growth,"locus YLR258W, strain gsy2, hits give low values",1.02
same,normalized growth,"locus YLR262C, strain YPT6 (second series), hits give low values",1.04
same,normalized growth,"locus YLR320W, strain mms22, hits give low values",1.04
same,normalized growth,"locus YLR342W, strain FKS1, hits give low values",1.02
same,normalized growth,"locus YLR357W, strain rsc2, hits give low values",1
same,normalized growth,"locus YLR370C, strain arc18, hits give low values",1.03
same,normalized growth,"locus YLR384C, strain iki3, hits give low values",1.02
same,normalized growth,"locus YML120C, strain ndi1, hits give low values",1.02
same,normalized growth,"locus YMR058W, strain fet3, hits give low values",1.02
same,normalized growth,"locus YMR125W, strain sto1, hits give low values",1.01
same,normalized growth,"locus YMR129W, hits give low values",1.02
same,normalized growth,"locus YMR205C, strain PFK2, hits give low values",1.05
same,normalized growth,"locus YMR231W, strain pep5, hits give low values",1.03
same,normalized growth,"locus YNL071W, strain lat1, hits give low values",1.02
same,normalized growth,"locus YNL183C, strain NPR1, hits give low values",0.927
same,normalized growth,"locus YNL209W, strain ssb2, hits give low values",1.03
same,normalized growth,"locus YNL248C, strain rpa49, hits give low values",1.03
same,normalized growth,"locus YNL322C, strain KRE1 (second series), hits give low values",1.04
same,normalized growth,"locus YNR049C, strain mso1, hits give low values",1.03
same,normalized growth,"locus YOR001W, strain rrp6, hits give low values",1.03
same,normalized growth,"locus YOR070C, strain gyp1, hits give low values",1.03
same,normalized growth,"locus YOR080W, strain dia2, hits give low values",1.04
same,normalized growth,"locus YOR083W, strain WHI5, hits give low values",0.975
same,normalized growth,"locus YOR106W, strain vam3, hits give low values",1.03
same,normalized growth,"locus YOR231W, strain MKK1, hits give low values",0.957
same,normalized growth,"locus YOR265W, strain rbl2, hits give low values",1.03
same,normalized growth,"locus YOR270C, strain vph1, hits give low values",1.08
same,normalized growth,"locus YOR290C, strain snf2, hits give low values",1.02
same,normalized growth,"locus YPL051W, strain arl3, hits give low values",1.02
same,normalized growth,"locus YPL078C, strain atp4, hits give low values",1.02
same,normalized growth,"locus YPL106C, strain sse1, hits give low values",1.04
same,normalized growth,"locus YPL240C, strain hsp82, hits give low values",1.04
same,normalized growth,"locus YPL256C, strain CLN2, hits give low values",0.975
CC(=O)C1=C(C)Nc2ccccc2S1,normalized growth,"locus YAL013W, strain DEP1, hits give low values",0.959
same,normalized growth,"locus YBR229C, strain ROT2, hits give low values",0.949
same,normalized growth,"locus YDL101C, strain DUN1, hits give low values",0.938
same,normalized growth,"locus YDR150W, strain NUM1, hits give low values",0.911
same,normalized growth,"locus YEL061C, strain CIN8, hits give low values",0.943
same,normalized growth,"locus YGR078C, strain PAC10, hits give low values",0.982
same,normalized growth,"locus YGR229C, strain SMI1, hits give low values",1.02
same,normalized growth,[1],0.922
same,normalized growth,"locus YHR087W, strain rtc3, hits give low values",1.01
same,normalized growth,[2],0.954
same,normalized growth,"locus YJR075W, strain HOC1, hits give low values",0.974
same,normalized growth,"locus YLR039C, strain RIC1, hits give low values",0.978
same,normalized growth,"locus YLR058C, strain SHM2 (second series), hits give low values",0.987
same,normalized growth,"locus YLR085C, strain ARP6, hits give low values",0.622 (active)
same,normalized growth,"locus YLR262C, strain YPT6, hits give low values",1.03
same,normalized growth,"locus YML094W, strain GIM5, hits give low values",0.888
same,normalized growth,"locus YMR219W, strain ESC1, hits give low values",0.971
same,normalized growth,"locus YMR263W, strain SAP30, hits give low values",0.852 (active)
same,normalized growth,[3],0.963
same,normalized growth,"locus YNL298W, strain CLA4 (second series), hits give low values",0.857
same,normalized growth,[4],1.02
same,normalized growth,"locus YNR030W, strain Alg12, hits give low values",0.804 (active)
same,normalized growth,"locus YPL055C, strain LGE1, hits give low values",0.795
same,normalized growth,[5],0.849 (active)
same,normalized growth,"locus YPR135W, strain CTF4, hits give low values",0.623 (active)
CCCN(CCC)C(=O)Cc1c(-c2ccc(Cl)cc2)nc2c(Cl)cc(Cl)cn12,normalized growth,"locus YAL040C, strain CLN3, hits give low values",1
same,normalized growth,"locus YDR363W, strain ESC2, hits give low values",1.01
same,normalized growth,"locus YER002W, strain NOP16, hits give low values",1.05
same,normalized growth,"locus YMR307W, strain GAS1, hits give low values",1
same,normalized growth,"locus YNL128W, strain TEP1, hits give low values",1.01
same,normalized growth,[3],1.02
same,normalized growth,"locus YNL175C, strain NOP13, hits give low values",1.03
same,normalized growth,"locus YNL197C, strain WHI3, hits give low values",1.03
same,normalized growth,"locus YNL224C, strain SQS1, hits give low values",1.01
same,normalized growth,[4],0.985
same,normalized growth,"locus YOR083W, strain WHI5 (second series), hits give low values",1.08
same,normalized growth,[5],0.992
